For test [1], the target named is Gonadotropin-releasing hormone receptor (Homo sapiens) (UniProt P30968). The experiment in a line: Human gonadotropin-releasing hormone receptor (GnRHR) small molecule agonists, calcium flux assay in GnRHR-HEK293 cells (AID 1920063). Further: nearly all actives have a fitted effect of over 35% in size. The method in brief: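 We seeded human GnRHR-expressing HEK293 cells for 18 hours, loaded them with calcium dye for an hour at 37 C, added test compounds, and recorded fluorescence intensity kinetically for three minutes.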

Test [2] deals with KiSS-1 receptor (Homo sapiens) (UniProt Q969F8). The experiment in a line: Human kisspeptin (KISS1R) small molecule agonists, calcium flux assay in KISS1R-HEK293 cells (AID 1920064; active means well fitted activation curve with a large enough effect in the repeat runs). The method in brief: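 Kinetic calcium assay, 1 s sampling over 3 min at Ex/Em 480/540, in HEK293 cells engineered with human KISS1R; compounds delivered in DMSO after 1 h dye loading.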
In general terms: Calcium assays in cells follow changes in intracellular calcium, usually with a dye or a luminescent sensor.

Test [3] is described as follows: G protein-coupled receptor (GPCR) small molecule agonists, calcium flux assay: HEK293 wild type cell line counter screen (AID 1920065). A digest of the protocol: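 Calcium-sensitive dye, loaded 1 h at 37 C into cells cultured 18 h, reports compound-evoked calcium release as fluorescence (Ex/Em 480/540), measured over 3 min. Agonist mode; 15-point titrations, triplicate.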

Test [4] is described as follows: p53 small molecule agonists, cell-based qHTS assay with human liver microsomes (AID 1963577).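 Further: p53 response element beta-lactamase reporter cells with liver microsomes plus NADPH.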 The method in brief: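 Metabolically competent format: test substances, human liver microsomes and NADPH (both 0.5 mg/mL final) incubated with p53RE-bla cells 16 h at 37 C. Beta-lactamase reporter signal then quantified by fluorescence.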
The nature of test [5]: p53 small molecule agonists, cell-based qHTS assay with rat liver microsomes (AID 1963578). A digest of the protocol:
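Each plate received p53RE-bla cells, then compound, then rat liver microsomes and NADPH (both 0.5 mg/mL final). Plates were held 16 h at 37 C, and beta-lactamase activity was detected with LiveBLAzer over 2 h.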
For orientation: Quantitative high-throughput screening tests each substance at several concentrations.

Test [6] is described as follows: p53 small molecule agonists, cell-based qHTS assay with human liver microsomes: qHTS cell viability counter screen (AID 1963579). Further: nearly all actives have a fitted effect of over 45% in size. A digest of the protocol:
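Tox21 library compounds, delivered from DMSO stocks, were tested on p53RE-bla cells together with 0.5 mg/mL human liver microsomes and 0.5 mg/mL NADPH (final) over 16 h at 37 C; CellTiter-Glo luminescence served as the cytotoxicity measure.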

Test [7] can be described thus: p53 small molecule agonists, cell-based qHTS assay with rat liver microsomes: qHTS cell viability counter screen (AID 1963580). Further: nearly all actives have a fitted effect of over 45% in size. A digest of the protocol:
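In HCT-116 cells carrying a p53 response element-bla reporter, compounds were metabolically activated in situ by rat liver microsomes with NADPH over 16 h. Cell ATP content then served as the cytotoxicity measure.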

The nature of test [8]: p53 small molecule agonists, cell-based qHTS assay: qHTS cell viability counter screen (AID 1963581). Further: nearly all actives have a fitted effect of over 45% in size. A digest of the protocol:
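Following 5 h attachment, HCT-116 p53RE-bla cells took up compound for 16 h at 37 C; the reporter was read with B/G FRET substrate (2 h RT), and viability then via CellTiter-Glo ATP luminescence.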

Test [9] is described as follows: p53 small molecule agonists, cell-based qHTS assay (AID 1963582; active means well fitted activation curve with a large enough effect in the signal ratio in the repeat runs, not every such curve was filed as active; the % refers to the signal ratio). A digest of the protocol: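 In this cell-based concentration-response screen, a p53 response element drives beta-lactamase; cells received DMSO-borne compounds after 5 h culture and were incubated a further 16 h before FRET substrate development.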
The target in test [10] is 5-hydroxytryptamine receptor 2A (Homo sapiens) (UniProt P28223). In words: 5-hydroxytryptamine receptor 2A (HTR2A) small molecule antagonists, cell-based qHTS assay (AID 1963586). Further: nearly all actives have a fitted effect of over 45% in size. Further: potency means the concentration at half of the fitted maximal effect. The method in brief: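 Antagonist-mode intracellular calcium assay: DOI (4 nM) added after 5 min compound pre-incubation at room temperature to dye-loaded HTR2A-CHO cells. Fluorescence followed for 3 min, sampled every second.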

For test [11] the target is unchanged. In words: 5-hydroxytryptamine receptor 2A (HTR2A) small molecule agonists, cell-based qHTS assay (AID 1963587). Further: nearly all actives have a fitted effect of over 30% in size. Further: potency means the concentration at half of the fitted maximal effect. The method in brief: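 HTR2A-CHO cells, plated 18 h at 37 C/5% CO2, dye-loaded 1 h at 37 C; compounds in DMSO added by pin tool (agonist mode). Intracellular calcium flux read as kinetic fluorescence on FDSS over 2 min at 1 s intervals.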
Test [12] addresses Muscarinic acetylcholine receptor M1 (Homo sapiens) (UniProt P11229). In words: Cholinergic receptor muscarinic 1 (CHRM1) small molecule antagonists, cell-based qHTS assay (AID 1963588). Further: nearly all actives have a fitted effect of over 40% in size. Further: potency means the concentration at half of the fitted maximal effect. The method in brief: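 CHRM1-CHO calcium-flux assay, antagonist mode. Cells were seeded 18 h, dye-loaded 1 h at 37 C and given compound for 5 min at RT, then acetylcholine was added at 50nM. FDSS fluorescence was read 3 min; 15 concentrations, three runs.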

For test [13] the target is unchanged. In words: Cholinergic receptor muscarinic 1 (CHRM1) small molecule agonists, cell-based qHTS assay (AID 1963589). Further: nearly all actives have a fitted effect of over 35% in size. A digest of the protocol: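 Measures agonist-induced intracellular calcium rise. Stable human CHRM1 CHO line, 1 h dye load at 37 C, compounds from DMSO, kinetic fluorescence read.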
The target in test [14] is Beta-2 adrenergic receptor (Homo sapiens) (UniProt P07550). The experiment in a line: Adrenergic beta2 receptor (ADRB2) small molecule antagonists, cell-based qHTS assay (AID 1963592). Further: series mostly up to about 92 µM; nearly all actives have a fitted effect of over 50% in size. The method in brief:
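Cells (CHO, stable ADRB2 overexpression) incubated 18-20hr at 37C; compounds added from DMSO; agonist mix (1nM isoproterenol, 100uM IBMX, 25uM Ro-20-1724) added; 0.5hr RT; d2-cAMP and anti-cAMP-cryptate added; 1hr RT; 665/615 nm read.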

Test [15] deals with D(2) dopamine receptor (Homo sapiens) (UniProt P14416). In words: Dopamine D2 receptor (DRD2) small molecule agonists, cell-based qHTS assay (AID 1963594). Further: nearly all actives have a fitted effect of over 35% in size. A digest of the protocol: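 HEK293 cells stably expressing DRD2 were cultured 24 h at 37 C, then given Ro20-1724 (0.1 mM final) and compounds for 10 min at room temperature. NKH477 (200nM) was then added for 30 min. cAMP was read by HTRF.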

Test [16] shares this target. In words: Dopamine D2 receptor (DRD2) small molecule antagonists, cell-based qHTS assay (AID 1963595; active means well fitted inhibition curve with a large enough effect in the signal ratio in the repeat runs, with a control signal flat; the % refers to the signal ratio). A digest of the protocol: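 Antagonist mode in DRD2-HEK293 cells: after compound addition with 0.1 mM Ro20-1724, cells received quinpirole (12 nM) and NKH477 (200 nM) for 30 min at room temperature; HTRF cAMP read after 1 h detection.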
Test [17] is described as follows: Nuclear factor erythroid 2-related factor 2/antioxidant responsive element (Nrf2/ARE) small molecule agonists: luciferase reporter gene qHTS assay in human keratinocytes (AID 1919969). Further: nearly all actives have a fitted effect of over 35% in size. Further: potency means the concentration at half of the fitted maximal effect. In general terms: Reporter assays use an easily measured gene product as a stand-in for the process of interest.
A short description of test [18]: cAMP Responsive Elements (CRE) small molecule agonists, cell-based qHTS assay (AID 1963590). A digest of the protocol:
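A CRE-responsive beta-lactamase reporter in HEK 293T cells was used. Treatment ran 3 h at 37 C; detection used LiveBLAzer B/G FRET substrate for 2 h at room temperature.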

In test [19] the target is Beta-2 adrenergic receptor (Homo sapiens) (UniProt P07550). The experiment in a line: Adrenergic beta2 receptor (ADRB2) small molecule agonists, cell-based qHTS assay (AID 1963593).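 Further: CHO cells stably overexpressing human ADRB2.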 The method in brief: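 CHO cells stably over-expressing ADRB2 were plated overnight at 37C, then dosed with compounds plus a stimulation mix containing 100uM IBMX and 25uM Ro-20-1724 for 0.5hr at room temperature. cAMP was measured by HTRF competition, 1hr.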

A short description of test [20]: cAMP Responsive Elements (CRE) small molecule antagonists, cell-based qHTS assay (AID 1963591; active means well fitted inhibition curve with a large enough effect in the signal ratio in the repeat runs, not every such curve was filed as active; the % refers to the signal ratio). The method in brief: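 HEK293T cells carrying a CRE-driven beta-lactamase reporter receive compound and NKH477 (0.25 uM final) for 3 h. Fluorescence from LiveBLAzer B/G FRET substrate is read after 2 h at room temperature.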

Inconclusive results are not listed. The source made the active and inactive calls. Unless noted, the call rests on the fitted dose curve.

Here are results for eight molecules from PubChem BioAssay (Tox21).

Chain of Muscarinic acetylcholine receptor M1 (Homo sapiens) (P11229 whole entry, looked up): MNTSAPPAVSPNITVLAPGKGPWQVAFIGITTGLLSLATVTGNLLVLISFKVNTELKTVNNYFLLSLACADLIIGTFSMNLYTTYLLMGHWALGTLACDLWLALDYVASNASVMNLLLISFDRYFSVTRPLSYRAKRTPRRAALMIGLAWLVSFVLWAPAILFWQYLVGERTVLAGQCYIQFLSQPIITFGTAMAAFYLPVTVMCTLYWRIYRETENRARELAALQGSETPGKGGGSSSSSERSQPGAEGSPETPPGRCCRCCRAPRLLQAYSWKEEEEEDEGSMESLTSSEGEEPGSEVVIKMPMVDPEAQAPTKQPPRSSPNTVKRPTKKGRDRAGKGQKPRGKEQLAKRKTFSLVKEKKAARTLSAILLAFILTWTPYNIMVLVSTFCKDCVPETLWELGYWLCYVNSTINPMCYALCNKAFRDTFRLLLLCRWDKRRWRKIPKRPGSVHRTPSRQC
Chain of KiSS-1 receptor (Homo sapiens) (Q969F8 whole entry, looked up): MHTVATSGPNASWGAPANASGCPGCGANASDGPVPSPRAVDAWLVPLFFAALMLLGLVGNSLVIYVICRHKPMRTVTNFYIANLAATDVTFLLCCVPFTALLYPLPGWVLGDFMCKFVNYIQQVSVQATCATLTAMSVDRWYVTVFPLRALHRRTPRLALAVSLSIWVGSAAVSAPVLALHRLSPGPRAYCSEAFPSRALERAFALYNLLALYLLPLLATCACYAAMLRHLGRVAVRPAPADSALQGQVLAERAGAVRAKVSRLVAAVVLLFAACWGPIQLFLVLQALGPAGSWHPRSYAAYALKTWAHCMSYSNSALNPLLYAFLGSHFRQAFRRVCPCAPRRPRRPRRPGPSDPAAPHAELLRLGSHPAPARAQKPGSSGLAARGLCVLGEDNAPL
Chain of Gonadotropin-releasing hormone receptor (Homo sapiens) (P30968 whole entry, looked up): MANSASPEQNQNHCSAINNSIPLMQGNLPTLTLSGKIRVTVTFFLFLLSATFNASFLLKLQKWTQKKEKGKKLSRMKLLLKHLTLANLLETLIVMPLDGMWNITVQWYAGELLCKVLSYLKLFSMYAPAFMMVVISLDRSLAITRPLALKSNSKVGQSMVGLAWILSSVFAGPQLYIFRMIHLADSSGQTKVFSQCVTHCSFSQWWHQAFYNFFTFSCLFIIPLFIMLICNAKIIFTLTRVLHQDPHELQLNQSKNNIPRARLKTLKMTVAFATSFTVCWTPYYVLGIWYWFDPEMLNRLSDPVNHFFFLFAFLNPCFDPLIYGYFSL
Chain of D(2) dopamine receptor (Homo sapiens) (P14416 whole entry, looked up): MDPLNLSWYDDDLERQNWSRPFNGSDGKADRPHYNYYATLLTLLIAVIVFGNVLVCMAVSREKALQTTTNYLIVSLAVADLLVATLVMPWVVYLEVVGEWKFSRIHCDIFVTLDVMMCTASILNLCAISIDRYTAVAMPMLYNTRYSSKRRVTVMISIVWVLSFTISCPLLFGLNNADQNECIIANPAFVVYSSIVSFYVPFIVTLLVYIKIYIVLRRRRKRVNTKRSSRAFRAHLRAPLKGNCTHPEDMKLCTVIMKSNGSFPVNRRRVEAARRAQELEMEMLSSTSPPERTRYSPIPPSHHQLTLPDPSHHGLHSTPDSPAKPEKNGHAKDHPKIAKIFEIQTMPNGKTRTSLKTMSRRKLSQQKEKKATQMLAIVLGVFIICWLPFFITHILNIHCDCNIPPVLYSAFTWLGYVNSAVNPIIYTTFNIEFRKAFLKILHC
Chain of 5-hydroxytryptamine receptor 2A (Homo sapiens) (P28223 whole entry, looked up): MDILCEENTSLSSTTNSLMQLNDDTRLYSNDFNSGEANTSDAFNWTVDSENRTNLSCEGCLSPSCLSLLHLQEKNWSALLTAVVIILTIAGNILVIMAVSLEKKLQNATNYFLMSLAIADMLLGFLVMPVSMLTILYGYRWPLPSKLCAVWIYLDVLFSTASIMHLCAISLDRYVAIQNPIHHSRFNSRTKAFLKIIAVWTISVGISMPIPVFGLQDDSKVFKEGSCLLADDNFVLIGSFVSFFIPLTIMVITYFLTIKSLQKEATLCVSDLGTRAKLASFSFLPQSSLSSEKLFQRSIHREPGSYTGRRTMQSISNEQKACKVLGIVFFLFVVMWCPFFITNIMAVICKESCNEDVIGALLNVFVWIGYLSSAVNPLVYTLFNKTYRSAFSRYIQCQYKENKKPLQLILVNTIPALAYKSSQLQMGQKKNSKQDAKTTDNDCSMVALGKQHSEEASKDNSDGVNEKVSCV
Chain of Beta-2 adrenergic receptor (Homo sapiens) (P07550 whole entry, looked up): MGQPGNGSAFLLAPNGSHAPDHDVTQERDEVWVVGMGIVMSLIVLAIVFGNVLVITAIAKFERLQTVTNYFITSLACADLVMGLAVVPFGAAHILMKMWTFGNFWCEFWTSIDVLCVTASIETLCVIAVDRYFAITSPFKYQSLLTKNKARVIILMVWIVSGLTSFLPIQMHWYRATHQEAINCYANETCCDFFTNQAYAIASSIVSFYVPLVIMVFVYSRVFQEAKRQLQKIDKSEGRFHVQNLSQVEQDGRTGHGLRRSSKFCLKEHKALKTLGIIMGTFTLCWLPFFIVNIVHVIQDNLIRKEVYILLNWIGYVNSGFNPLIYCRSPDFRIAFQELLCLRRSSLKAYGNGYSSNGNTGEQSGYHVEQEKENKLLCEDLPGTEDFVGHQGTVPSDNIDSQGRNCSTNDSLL

As for `CCCN(C1CCN(C(=O)C2CCNCC2)CC1)[C@@H]1CCc2ccc(OC)cc2C1`, the Potency entry in test [1], in [2], in test [3], in [4], in test [5] and in test [6] was “inactive” each time. The Potency entry in [7], in [8], in test [9], in [12], in [13] and in [14] was “inactive” throughout. Also, the Potency result in test [15] and in [16] was “inactive” throughout. Further, the Potency in test [10] is 37.5 µM (active); in test [11], 17.4 µM (active).

Consider `CCc1ccc(O)c(C(C)(C)C)c1`, for which the Potency entry in [17], in test [2], in [3], in [5], in test [8] and in test [9] was “inactive” throughout. Moreover, the Potency result in test [13], in [14] and in [15] was “inactive” throughout. Further, the Potency in test [11] was 49 µM (active); in [12] it was 37.5 µM (active).

For `c1ccc(-c2ccc(C(c3ccccc3)n3ccnc3)cc2)cc1` (stereo unspecified), the Potency in [17] is 29.8 µM (active). Further, the Potency entry in test [2], in [3], in [6], in test [7], in test [8] and in [11] was “inactive” each time. For the same molecule, the Potency entry in test [13], in test [18], in test [14], in test [19], in test [15] and in [16] was “inactive” each time.

`CC[C@@]1(O)C(=O)OCc2c1cc1n(c2=O)Cc2cc3c(CN(C)C)c(O)ccc3nc2-1`: the Potency entry in [17], in test [2], in test [7], in test [14], in test [19] and in test [15] was “inactive” in each case. For the same molecule, in test [16], the Potency entry is “inactive”.

As for `O=C(Nc1ccc(Cl)cc1)Nc1ccc(Cl)c(C(F)(F)F)c1`, the Potency in [17] was 11.9 µM (active). In addition, the Potency result in [2], in test [3], in test [5], in test [6], in test [7] and in [11] was “inactive” each time. The Potency entry in [12], in test [13], in test [15] and in [16] was “inactive” throughout.

For `CNc1ccc([N+](=O)[O-])cc1`, the Potency result in test [17], in test [2], in [3], in test [7], in test [8] and in test [10] was “inactive” each time. Besides, the Potency result in test [11], in test [12], in test [13], in test [18], in test [20] and in test [14] was “inactive” throughout. The Potency result in test [19], in [15] and in test [16] was “inactive” each time.

`Cc1ccc(C(N)=O)cc1N`: the Potency entry in [17], in test [2], in test [3], in test [6], in test [7] and in test [8] was “inactive” throughout. Besides, the Potency result in test [10], in test [11], in test [12], in test [13], in test [18] and in test [20] was “inactive” in each case. Besides, the Potency result in [19], in [15] and in test [16] was “inactive” throughout.

As to `CCc1ccc(C(c2ccc(CC)cc2)C(Cl)Cl)cc1`, the Potency result in test [1], in test [2], in [3], in test [4], in test [5] and in test [6] was “inactive” throughout. The Potency entry in test [7], in [8], in [9], in test [10], in test [11] and in test [12] was “inactive” each time. Moreover, the Potency result in test [13], in test [18], in test [20], in [14], in [19] and in test [16] was “inactive” throughout.
